Most compounds without a hit are left out; they make up all but 7.6% or so of the library.
Gal4-VP16 FLuc – Gal4-VP16 reporter inhibition counter-screen | Potency, µM (doses to about 53.6 µM), for inactives: top-dose activity, negative = inhibition, most hits filed as inhibitors | Drosophila S2 Gal4-VP16 UAS-luciferase, luminescence, 20 h | hit rate 3.5% among 310,000;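 also: Gal4-VP16 expression switched on by copper sulfate through the metallothionein promoter; potency is read from the fitted curve at half-maximal effect; % is scaled to controls: 0 for no effect and ±100 for the full control effect; nearly all actives have a fitted effect of over 50% in size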
Giardia kill – kills Giardia lamblia. Giardia lamblia trophozoite viability. activity change, % at 7.66 µM, hits read low. hit rate 0.15% among 340,000; in the data active = activity change below about -80%; inconclusive = between about -30% and that limit;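 also: parasites exposed to compound for two days anaerobically before the ATP read; % is scaled to controls: 0 for no effect and ±100 for the full control effect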
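Trophozoites 100 cells/well + cpd; 48 hrs, 37 deg C, anaerobic. ATPLite 1-Step added, 15-30 min RT, luminescence read (ATP-based viability).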
BRCA1 expr up – BRCA1 expression activation; Potency, µM (top dose mostly 46.1 µM), without a hit: top-dose activation, most hits filed as activators; MCF7-BRCA1-FFLuc reporter, luminescence, 48 h; response scale: scaled: vehicle 0%, 10 µM genistein 100%; hit rate 1.1% among 380,000; AID 624202; also: potency is read from the fitted curve at half-maximal effect; nearly all actives have a fitted effect of over 80% in size
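Compounds are tested at multiple concentrations on MCF7 BRCA1-luciferase reporter cells seeded at 2000 per well; after 48 h, a single luminescence end-point is taken and curves fitted to the normalized data.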
RORg inh – blocks mouse ROR gamma transcriptional activity; P51450; Drosophila S2 Gal4-RORgamma UAS-luciferase reporter, 20 h; Potency, µM (series often up to 53.6 µM), for the others: at the highest dose activity change, negative = inhibition, hits mostly inhibitors; hit rate 5.4% among 310,000; AID 2551; also: potency is read from the fitted curve at half-maximal effect; % is scaled to controls: 0 for no effect and ±100 for the full control effect; nearly all actives have a fitted effect of over 60% in size
Target sequence (P51450 whole entry, looked up, the tested form may be a part): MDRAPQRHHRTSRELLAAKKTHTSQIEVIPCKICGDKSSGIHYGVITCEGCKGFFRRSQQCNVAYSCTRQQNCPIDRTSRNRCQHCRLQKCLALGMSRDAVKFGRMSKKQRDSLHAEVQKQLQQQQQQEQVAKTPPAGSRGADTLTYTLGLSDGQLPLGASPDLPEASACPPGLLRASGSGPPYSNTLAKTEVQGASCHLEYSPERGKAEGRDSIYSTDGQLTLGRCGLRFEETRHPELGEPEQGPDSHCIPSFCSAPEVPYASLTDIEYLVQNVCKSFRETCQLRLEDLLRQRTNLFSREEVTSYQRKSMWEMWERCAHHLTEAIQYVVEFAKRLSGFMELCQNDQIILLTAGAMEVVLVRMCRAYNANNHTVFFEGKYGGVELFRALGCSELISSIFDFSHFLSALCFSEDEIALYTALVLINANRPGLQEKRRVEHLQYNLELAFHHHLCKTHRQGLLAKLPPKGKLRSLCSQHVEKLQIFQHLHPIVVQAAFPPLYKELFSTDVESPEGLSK
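Luminescence from a UAS-regulated Photinus luciferase reporter in stably transfected Drosophila Schneider cells is measured; decreased signal marks ROR gamma inhibition. Fusion expression is induced by 700 uM copper sulfate for 20 hr.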
p53 reactivation – re-activators of mutant p53; H1299 p53-A138V BP100-luciferase reporter, luminescence, 24 h; Potency, µM (doses to about 92.2 µM), for the others: at the highest dose activity change, positive = activation, usual class: activators; hit rate 0.063% among 320,000; also: potency is read from the fitted curve at half-maximal effect; % of control where 0% means no effect; nearly all actives have a fitted effect of over 45% in size
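p53-null H1299 cells stably carrying temperature-sensitive p53-A138V and a BP100-luciferase reporter were pinned with compounds (4-point, 1:5 series) and held 24 hrs at 37 deg C. Luminescence was read 10 min after detection reagent.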
ELG1 DNA repair – ELG1-dependent DNA repair inhibition | HEK293T ELG1-luciferase reporter, luminescence, 16 h; DNA damage induced by 5-fluorouridine | Potency, µM (series often up to 46.1 µM), for inactives: at the highest dose activity change, negative = inhibition, hits mostly inhibitors | hit rate 2.3% among 330,000; also: potency is read from the fitted curve at half-maximal effect; % is scaled to controls: 0 for no effect and ±100 for the full control effect; nearly all actives have a fitted effect of over 55% in size
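Luminescence from the luciferase reporter, measured 30 min after ONE-Glo reagent at room temperature, was the read-out. Beforehand, 2,000 cells per well were exposed for 16 hr at 37 °C to 5-fluorouridine together with compound or vehicle.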
* hit, by the source's call; ? = inconclusive; / = no result given. Unless noted, calls follow the shape of the dose curve; as a rule, active = well fitted curve in the direction sought with a large enough effect; inconclusive = small, poorly fitted or top-dose-only effect, or another doubt; inactive = no such curve, though single readings can be large; an effect the other way counts as inactive or inconclusive.

SMILES	Gal4-VP16 FLuc	Giardia kill	BRCA1 expr up	RORg inh	p53 reactivation	ELG1 DNA repair
CN(Cc1ccccc1)c1ccc(/C=C/c2nc3ccccc3s2)cc1	/	/	7%	/	/	/
COc1ccc(-c2cnc(N)n2C)cc1	0%	5	1%	-28%	8%	6%
CC(=O)Nc1nc(NC(=O)/C=C/c2ccccc2)n(-c2ccccc2)n1	0.89µM*	?	-48%	0.28µM*	-6%	-7%
Cc1nnc(C)c2c(C)n(-c3cccc4cccnc34)c(C)c12	-7%	/	/	-15%	-1%	1%
O=C(Nc1nc(-c2ccc3c(c2)OCCO3)cs1)c1ccc(Br)o1	/	/	5%	/	/	/
N#C/C(=C(/O)c1ccc(Br)s1)c1nc2ccccc2[nH]1	0%	-9	-57%	1µM*	/	?
CNc1oc(-c2ccc(OCc3ccccc3)cc2)nc1C#N	1%	11	105%	15%	?	?
Cc1ccc(NC(=O)c2ccc3c(c2)N(CC(=O)N2CCCCC2)C(=O)C(C)(C)O3)cc1	-3%	10	3%	-14%	-5%	13µM*
CCn1ncc(CNC(=O)c2cccc([N+](=O)[O-])c2)c1C	-8%	/	/	10%	-22%	0%
COc1cc(=O)oc(CCC(C)O)c1C (configuration not stated)	/	-3	6%	/	2%	17%
COc1ccc(/C=N/NC(=O)c2ccncc2)cc1COc1ccc(NC(C)=O)cc1	22%	-3	-43%	8%	0%	-15%
COC(=O)c1ccccc1NC(=S)NC(=O)c1ccccc1	?	11	-9%	1µM*	5%	18%
Cc1nnc(SC(C(=O)Nc2ccc(Cl)c([N+](=O)[O-])c2)c2ccccc2)[nH]c1=O (configuration not stated)	4%	13	-3%	2%	3%	-7%
O=C(Cc1ccc(Cl)cc1Cl)Nc1ccncc1Cl	5.6µM*	5	8%	-35%	-16%	?
CC(=O)Oc1ccc(C(=O)OCC(=O)c2c(N)n(C)c(=O)n(C)c2=O)cc1OC(C)=O	0%	7	4%	-7%	-2%	-3%
Fc1ccc(COc2ccc(Cl)cc2/C=N/Nc2nc(N3CCCC3)nc(N3CCCC3)n2)cc1	5%	8	27%	?	2%	-13%
Cc1cc(C)nc(N/N=C/c2ccccc2OCc2ccc([N+](=O)[O-])cc2)n1	?	4	31%	14µM*	?	?
Oc1ccc(/C=N/NC(=S)NC2CC3CCC2C3)cc1 (configuration not stated)	11µM*	-25	94%	2.5µM*	19%	?
COc1cc(C(C)=O)ccc1OCC(=O)Nc1ccccc1N1CCCC1	-1%	-23	-16%	5%	-6%	?
C=CCOc1ccc(CNn2cn[nH]c2=S)cc1	?	-2	15%	13µM*	0%	16%
CC(=O)Nc1ccc(NC(=O)c2ccc(C)c(S(=O)(=O)Nc3cccc(C)c3)c2)cc1	-24%	2	-46%	42%	-3%	21µM*
COc1ccc(CNC(=O)Nc2cccc(C)c2)cc1	?	-13	3.2µM*	6%	18%	?
COCCn1c(-c2ccccc2)cnc1N	?	0	-11%	11µM*	0%	3%
Cc1c(NC(=O)c2cccc(NC(=O)COc3cccc(Br)c3)c2)c(=O)n(-c2ccccc2)n1C	/	25	5%	/	-9%	23µM*
Cc1ccc2c(C)c(C(=O)N(C)C(C)c3ccon3)oc2c1C (configuration not stated)	3%	-12	10µM*	2%	7%	?
SMILES	Gal4-VP16 FLuc	Giardia kill	BRCA1 expr up	RORg inh	p53 reactivation	ELG1 DNA repair
CCc1nnc(NC(=S)Nc2ccccc2)s1	0.89µM*	-7	?	0.28µM*	19%	?
NC(=O)[C@H]1CC2(CC(c3cccc(NC(=O)COc4ccc(Cl)cc4)c3)=NO2)CN1C(=O)Cc1ccc([N+](=O)[O-])cc1 (some centres not stated)	2%	20	33%	14%	4%	2.1µM*
CC1(C)C2CCC1(C)C(Nc1ccccc1)C2 (configuration not stated)	-8%	-3	20%	2%	1%	?
O=c1[nH]c(=O)n(-c2ccccc2)c2c1C(C(F)(F)F)(C(F)(F)F)N=C(CCC1CCCCC1)N2	-16%	-1	-94%	-1%	-10%	?
CCOC(=O)N1CCC(NC(=O)c2ccc(N3CCC4(CC3)OCCO4)c([N+](=O)[O-])c2)CC1	-16%	6	-45%	21%	1%	16µM*
N/C(=N\OC(=O)c1cccc(Br)c1)c1ccccn1	18µM*	-10	-63%	10µM*	-19%	?
C=CCNC(=S)NNC(=O)CSc1nc2ccccc2s1	?	8	-2%	7.1µM*	19%	12%
CC(C)C[C@H](NC(=O)c1nc[nH]c1C(=O)NCc1ccccc1)C(=O)OCc1ccccc1	11µM*	51	18%	4.5µM*	3%	?
CN(CC(=O)Nc1ccc(F)c(F)c1F)C(=O)C1CC(=O)N(c2ccc3c(c2)OCCO3)C1 (configuration not stated)	/	0	6%	/	-2%	5%
COc1ccc(CCNC(=O)c2ccn[nH]2)cc1OC	0%	13	77%	8%	4%	?
COc1ccc(S(=O)(=O)N2Cc3ccccc3CC2C(=O)O)cc1OC (configuration not stated)	4%	-15	-7%	-1%	2%	-1%
Cc1ccc(/C=N/NC(=O)c2cccc(S(=O)(=O)Nc3cccc(Cl)c3)c2)o1	?	-12	26%	13µM*	-4%	-12%
Cc1ccc(CNC(=O)CC(C)S(=O)(=O)c2ccc3c(c2)NC(=O)CO3)cc1 (configuration not stated)	3%	10	22%	11%	0%	-13%
COc1ccccc1C(=O)NC(CCSC)C(=O)OC(C)C(N)=O (configuration not stated)	-10%	-22	3%	27%	-4%	8%
O=C(Oc1ccccc1)N(c1ccccc1)c1ccccc1	-2%	-1	5%	27%	1%	-23%
COCCCNC(=O)c1c[nH]c2ccc(S(=O)(=O)N3CCc4ccccc43)cc2c1=O	?	10	-53%	41%	-2%	7.3µM*
O=C(Nc1cccc(S(=O)(=O)N2CCOCC2)c1)C1CCCN(C(=O)c2ccc(Cl)cc2)C1 (configuration not stated)	-18%	0	-18%	?	-5%	-29%
CSCCC(/C(O)=C(\C#N)c1nc2ccccc2[nH]1)N1C(=O)c2ccccc2C1=O (configuration not stated)	18µM*	-22	-9%	11µM*	-27%	-11%
